For 1 molecule, normalized growth results are on record in PubChem BioAssay AID1159580 (chemical genetic matrix, 2015).

Where “and” joins values, the source holds several entries; their conditions need not be identical. Equal entries are not always repeated. In all, about 5,500 compounds went through this assay and about 2,000 (36%) were called active. Inconclusive results (about 18%) are left out. Cut-off read from the data, not from the text of the source: active = normalized growth mostly below about 0.91 (no sharp cut-off); inconclusive = no clear call, values can overlap the other calls; inactive = mostly above about 0.92. This is one part of the list. The source holds several records for some structures; these can differ, active in one and inactive in another.

This assay in a line: chemical genetic growth profiling, strain panel (AID 1159580).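 Note: tested at 20 µM; growth read once vehicle control cultures reached saturation at 30 °C; 1 = growth at the plate median or of vehicle wells; lower values mean less growth of the strain.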 To be noted: S. cerevisiae deletion strains, growth OD.

On to `CC(N)(Cc1ccc(O)c(O)c1)C(=O)O` (stereo unspecified), for which the normalized growth was 0.956 (inactive) (locus YAL013W, strain DEP1, stronger effect = lower value); 0.961 (inactive) and 1 (inactive) (locus YAL040C, strain CLN3, stronger effect = lower value); 0.914 (active) and 0.963 (inactive) (locus YCL061C, strain MRC1 (second series), stronger effect = lower value); 1.02 (inactive) and 1.01 (inactive) (locus YDR363W, strain ESC2, stronger effect = lower value); 1.01 (inactive) (locus YER002W, strain NOP16, stronger effect = lower value); 1.01 (inactive) and 0.992 (inactive) (locus YGR078C, strain PAC10, stronger effect = lower value). Besides, the normalized growth was 0.862 (inactive) (locus YGR229C, strain SMI1, stronger effect = lower value); 0.984 (inactive) and 0.975 (inactive) (locus YJR075W, strain HOC1, stronger effect = lower value); 1.01 (inactive) (locus YMR263W, strain SAP30, stronger effect = lower value); 0.971 (inactive) (locus YNL153C, strain GIM3, stronger effect = lower value); 1.01 (inactive) and 1 (inactive) (locus YNL175C, strain NOP13, stronger effect = lower value); 1.01 (inactive) (locus YNL197C, strain WHI3, stronger effect = lower value). Moreover, the normalized growth is, setting by setting: (locus YNL224C, strain SQS1, stronger effect = lower value) 1.01 (inactive); (locus YNL322C, strain KRE1, stronger effect = lower value) 1.02 (inactive) and 1.01 (inactive); (locus YOR083W, strain WHI5 (second series), stronger effect = lower value) 1.01 (inactive) and 0.993 (inactive); (locus YPL055C, strain LGE1, stronger effect = lower value) 0.943 (inactive).
